Screening data from PubChem BioAssay.
Shown are actives, neighbours in structure and some others; about 2.2% of the full set was active somewhere.
HTR5A ag: HTR5A agonism, opioid heterodimer counter-screen; 340,000 compounds, 0.61% hits; HTR5A agonist assay, luminescence, cell-based; activation, % at 9.3 µM; in the data active means activation mostly above about 9.5%, no sharp cut-off; inactive means mostly below about 7.6%;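 further: 0% = cells with vehicle only and 100% = reference agonist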
HTR5A inv ctr: inverse agonist of human HTR5A in OPRM1-OPRD1 counter-screen; HTR5A cell line, luminescence, inverse agonism; AID 504634; 340,000 compounds, 0.083% hits; inhibition, % at 9.3 µM; in the data active means inhibition mostly above about 23%, no sharp cut-off; inactive means mostly below about 18%;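 further: 0% = cells with DMSO and 100% = no-cell wells with DMSO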
m5-HT2A agonist: activates the mouse 5-HT2A serotonin receptor; P35363; CHO-K1 mHTR2A beta-arrestin complementation, luminescence; percent of 30 µM serotonin response; activation, % at 7.6 µM; 360,000 compounds, 0.66% hits; AID 624169;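 active means activation above a run cutoff, the mean activation of all tested compounds plus 3 SD, cut at about 14% in these data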;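 further: 0% = plate median of compound wells and 100% = 30 µM serotonin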
Target sequence (P35363 whole entry, looked up): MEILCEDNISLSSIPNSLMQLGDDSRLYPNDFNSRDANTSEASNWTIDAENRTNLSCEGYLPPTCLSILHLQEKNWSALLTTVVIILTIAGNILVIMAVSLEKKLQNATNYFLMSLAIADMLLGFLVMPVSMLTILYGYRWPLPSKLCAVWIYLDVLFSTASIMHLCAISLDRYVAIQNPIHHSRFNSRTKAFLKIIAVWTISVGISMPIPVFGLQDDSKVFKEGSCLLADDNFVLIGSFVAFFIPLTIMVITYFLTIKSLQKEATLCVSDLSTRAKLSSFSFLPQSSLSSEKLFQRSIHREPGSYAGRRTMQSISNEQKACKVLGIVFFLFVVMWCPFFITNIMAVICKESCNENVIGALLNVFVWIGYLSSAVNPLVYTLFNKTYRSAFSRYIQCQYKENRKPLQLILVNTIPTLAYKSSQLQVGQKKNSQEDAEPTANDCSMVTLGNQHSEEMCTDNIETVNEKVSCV
sPLA2-III inh: Inhibits HGIII-sPLA2 liposome hydrolysis, primary screen; 370,000 compounds, 0.56% hits; QFRET BODIPY PC-A2 liposome hydrolysis, fluorescence; inhibition, % at 12.2 µM; Q9NZ20;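 active means inhibition above mean plus 3 SD of compounds lying within the high and low control bounds, cut at about 19% in these data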;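 further: 0% = median of test compound wells and 100% = no enzyme DMSO wells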
OPRM1-OPRD1 ag: agonists of human mu-delta opioid receptor heterodimerization | P35372+P41143 | cells, OPRM1-OPRD1 heterodimerization, luminescence | activation, % at 9.3 µM | 340,000 compounds, 0.3% hits; in the data active means activation above about 18%;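 further: 0% = vehicle-treated cells and 100% = reference agonist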
MOR-DOR inv ag: mu-delta opioid heterodimer inverse agonism; cell-based MOR-DOR heterodimer luminescence; inhibition, % at 9.3 µM; 340,000 compounds, 0.21% hits; AID 504357; in the data active means inhibition above about 22%, passing the limit was not always enough;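 further: 0% = cells with DMSO and 100% = wells without cells with DMSO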
OPRM1 ag: counter-screen for mouse HTR2A agonists: human mu opioid receptor agonists; shares compounds with m5-HT2A agonist; U2OS OPRM1 beta-arrestin PathHunter, luminescence; DMSO 0%, DAMGO 9.3 µM 100%; activation, % at 9.3 µM; 2,300 compounds, 5.3% hits;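 active means mean activation above the mean of DMSO-only wells plus 3 SD, cut at about 0.5% in these data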
HTR2A ag conf: mouse HTR2A agonism confirmed | shares compounds with m5-HT2A agonist | CHO-K1 PathHunter beta-arrestin recruitment, luminescence; DMSO 0%, 30 µM serotonin 100% | activation, % at 7.6 µM | 2,300 compounds, 19% hits;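 active means mean activation across triplicates above the hit threshold derived in the original primary screen, cut at about 15% in these data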
An asterisk follows results filed as active; . = not tested or not shown.

SMILES	HTR5A ag	HTR5A inv ctr	m5-HT2A agonist	sPLA2-III inh	OPRM1-OPRD1 ag	MOR-DOR inv ag	OPRM1 ag	HTR2A ag conf
Cc1cc(=O)[nH]c(SCc2csc(-c3ccccc3)n2)n1	11.7	-31.4	2.5	-2.5	-1.4	8.2	.	.
Cc1nnsc1C(=O)NC1CCCc2c1cnn2-c1ccc(C(C)(C)C)cc1 (stereo not given)	3.8	-19.5	14.5*	-7.3	0.9	-5.0	-0.2	1.7
O=C(O)CNS(=O)(=O)c1ccc(F)cc1	-2.4	6.2	-3.0	-2.4	-1.8	9.6	.	.
S=C(Nc1ccccc1Cl)OCCN1CCCC12CCC(c1ccccc1)CC2 (stereo not given)	.	.	.	3.9	.	.	.	.
Cc1cc(C)cc(Nc2nc3c(S(=O)(=O)c4ccccc4)nnn3c3ccccc23)c1	0.9	-3.5	1.1	1.3	-1.7	8.5	.	.
O=C(NC(=S)Nc1ccccn1)c1cccc([N+](=O)[O-])c1	-1.3	-0.5	27.3*	8.2	-2.6	13.2	-0.7	-4.5
COC(=O)C1=C(C)N(Cc2ccc(C(F)(F)F)cc2)C(=NCc2ccccc2)NC1c1ccc(C(F)(F)F)cc1 (stereo not given)	.	.	.	8.2	.	.	.	.
O=C(Nc1ccc2snnc2c1)N1CCSCC1	-2.6	10.4	17.3*	1.1	-0.5	2.7	0.2	3.0
O=C(CSc1ccc2nnc(-c3ccncc3)n2n1)Nc1ccc2c(c1)OCO2	1.5	-4.3	35.3*	9.8	-0.5	2.7	-0.2	-0.3
CCN(Cc1cn(Cc2ccc(C)cc2)nn1)S(=O)(=O)c1ccccc1Br	.	.	.	-4.3	.	.	.	.
CCn1c(=O)c(C(=O)CN2CCN(S(=O)(=O)c3ccc(C)cc3C)CC2)c(N)n(Cc2ccccc2)c1=O	5.3	-19.2	16.1*	-37.9	2.8	-15.0	-0.4	-5.1
COc1cc(CN2CCCCCC2)cc(OC)c1	-0.5	2.0	11.3	11.0	-2.3	10.9	.	.
Cc1nc(SCC(N)=O)[nH]c(=O)c1C	.	.	.	-0.9	.	.	.	.
C[C@H](CO)N1C[C@H](C)[C@H](CN(C)Cc2cccc(O)c2)OCc2ccccc2-c2c(n(C)c3ccccc23)C1=O	.	.	23.2*	-23.8	.	.	0.2	32.3*
Cc1ccn2cc(C(=O)N3CCCC(Nc4ccc(F)cc4)C3)nc2c1 (stereo not given)	-1.3	18.1	18.5*	10.9	-2.8	9.1	-0.8	1.1
O=C(NCCc1ccc(O)c(O)c1)C1COc2ccccc2O1 (stereo not given)	-1.1	2.9	14.5*	-6.6	0.5	-2.9	-0.4	22.9*
CCOc1cc(CN2CCc3c([nH]c4ccccc34)C2)ccc1OC	-5.6	-18.2	-1.0	-7.8	-1.0	5.1	.	.
CC(C)(C)NC(=O)CN(C(=O)CNC(=O)c1cccs1)c1ccccc1F	1.5	-4.4	16.1*	4.9	-3.2	17.1	-0.2	4.3
O=C(CNC(=S)N(Cc1ccccc1)Cc1cccnc1)NC1CC1	1.4	5.6	3.0	-1.7	-0.6	3.2	.	.
Cc1cc(-c2ccc3ccccc3c2)n2ncnc2n1	-3.0	30.9	20.9*	3.1	-2.1	11.0	-0.1	1.2
O=C(c1ccc(-c2cccc(C(F)(F)F)c2)o1)N1CCCCCCC1	3.6	-9.8	-1.8	2.7	2.6	-13.7	.	.
C[C@@H]1ON(C)[C@H]2C[C@H]3c4[nH]c5ccccc5c4CCN3C[C@@H]12	.	.	21.7*	6.9	.	.	0.0	13.3
COC(=O)C1CN(C2CCCC2)CCS(=O)(=O)N1Cc1cn(Cc2ccccc2)nn1 (stereo not given)	.	.	.	-0.2	.	.	.	.
CC(COc1cccc(C#N)c1)CN1CCC(C(O)(c2ccccc2)c2ccccc2)CC1 (stereo not given)	.	.	.	-9.8	.	.	.	.
COc1ccc2c(CN3CCN(c4ccc(Cl)c(Cl)c4)CC3)cc(=O)oc2c1	.	.	11.7	1.3	.	.	.	.
COc1cc(/C=C2\SC(=S)N(C(C(=O)O)c3ccccc3)C2=O)ccc1O (stereo not given)	-6.7	19.8	-4.9	-12.1	-3.4	16.8	.	.
C[C@H](NC(=O)c1[nH]cnc1C(=O)Nc1ccc(CNC(=O)OC(C)(C)C)cc1)C(=O)OC(C)(C)C	4.6	-12.3	19.3*	-24.0	9.3	-54.4	0.3	1.7
Cc1nn(C)c(C)c1S(=O)(=O)N(CC(=O)Nc1ccccn1)c1ccc(C(C)C)cc1	4.2	-12.4	-5.4	4.4	-3.0	17.7	.	.
